Assay results taken from PubChem BioAssay (Tox21).
Several values for one entry are separate records, joined by “and”; a condition that tells them apart may be missing. Equal entries are not always repeated. Results filed as inconclusive are left out. The source holds several records for some structures; these can differ, active in one and inactive in another. Activity calls are given as the source filed them. Unless noted, calls follow the shape of the dose curve; as a rule, active = well fitted curve in the direction sought with a large enough effect in the repeat runs; inconclusive = weak or mixed curves; inactive = no such curve, though single readings can be large; an effect the other way counts as inactive or inconclusive.

How the values were obtained:
[1] = qHTS assay for small molecule agonists of the p53 signaling pathway (AID 651631; calls by dose curve; also: nearly all actives have a fitted effect of over 15% in size)
In short: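 Read-out is beta-lactamase FRET fluorescence measured 2 h after substrate addition at room temperature, in HCT-116 cells with a p53 response element-driven reporter exposed to compounds for 16 h at 37 °C.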

[2] = qHTS assay for small molecules that induce genotoxicity in human embryonic kidney cells expressing luciferase-tagged ATAD5 (AID 651632); also: nearly all actives have a fitted effect of over 15% in size
In short: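 Genotoxicity read-out via ATAD5-luciferase: HEK293T cells, 16 hr compound incubation at 37C, Amplite detection.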

[3] = qHTS assay for small molecules that induce genotoxicity in human embryonic kidney cells expressing luciferase-tagged ATAD5 - cell viability (AID 651634; calls by dose curve; also: nearly all actives have a fitted effect of over 25% in size)
In short: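 Live-cell protease activity (CellTiter-Fluor, fluorescence) indicates viability. HEK293T cells with luciferase-tagged ATAD5; 15.5 hr compound treatment at 37C.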

[4] = qHTS assay for small molecule disruptors of the mitochondrial membrane potential - cell viability (AID 720634; calls by dose curve;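 also: human HepG2 liver cancer cells; series mostly up to about 83 µM; nearly all actives have a fitted effect of over 20% in size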)
In short: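 Human hepatoma HepG2 cells were treated for 1 hr with test chemicals, then given m-MPI dye and CellTiter-Glo. Cell viability reflects luminescence proportional to cellular ATP.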

[5] = qHTS assay for small molecule disruptors of the mitochondrial membrane potential (AID 720635); also: potency is read from the fitted curve at half-maximal effect
In short: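 HepG2 cells exposed to compound 1 hr at 37C, then Mito-MPS dye 30 min. Ratio read of aggregate (540/590 nm) versus monomer (490/535 nm) fluorescence.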

[6] = qHTS assay to test for compound auto fluorescence at 590 nm (red) in HepG2 cells (AID 720674)
In short: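 Seeding: 2,000 HepG2 cells/well, MEM/10% FBS, overnight 37 C. Dosing: compound vs DMSO. Incubation: 1 hr, 37 C, 5% CO2. Read: fluorescence 540 ex/590 em, Rose Bengal sodium as red reference.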

[7] = qHTS assay to test for compound auto fluorescence at 535 nm (green) in HepG2 cells (AID 720675)
[8] = qHTS assay to test for compound auto fluorescence at 460 nm (blue) in HEK293 cells (AID 720678)
In short: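 Blue-channel (Ex/Em 405/460 nm) intensity measured in HEK293 cultures after overnight compound exposure at 37C; signal expressed relative to triamterene. Cells plated 2,000 per well in 10% dialyzed FBS medium and allowed 4-5 hr to attach.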

[9] = qHTS assay to test for compound auto fluorescence at 590 nm (red) in HEK293 cells (AID 720679)
In short: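 Red-channel autofluorescence (Ex/Em 540/590 nm; Rose Bengal sodium reference) was measured after overnight 37C, 5% CO2 exposure of attached HEK293 cells, 2,000 per well in medium with 10% dialyzed FBS.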

[10] = qHTS assay to test for compound auto fluorescence at 535 nm (green) in HEK293 cells (AID 720680)
[11] = qHTS assay to test for compound auto fluorescence at 460 nm (blue) in HEK293 cell free culture (AID 720681)
In short: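 Compounds were added to cell-free DMEM with 10% FBS and fluorescence read directly. The blue channel used 405 nm excitation and 460 nm emission, with triamterene as the reference fluorophore.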

[12] = qHTS assay to test for compound auto fluorescence at 535 nm (green) in HEK293 cell free culture (AID 720682)
In short: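 Fluorescein serves as the green reference fluorophore; each compound's intrinsic emission at 535 nm (excitation 485 nm) is reported as an equivalent amount of that dye, measured in serum-containing DMEM without cells.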

[13] = qHTS assay to test for compound auto fluorescence at 590 nm (red) in HEK293 cell free culture (AID 720683)
In short: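 Cell-free wells of DMEM with 10% FBS received compound, and intrinsic fluorescence was read at excitation/emission 540/590 nm. Values expressed as equivalence to Rose Bengal sodium.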

[14] = qHTS assay to test for compound auto fluorescence at 590 nm (red) in HepG2 cell free culture (AID 720684)
In short: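 Compounds are added to culture medium (MEM, 10% FBS) lacking cells, then fluorescence is read at excitation 540 nm, emission 590 nm, with Rose Bengal sodium as the equivalency standard.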

[15] = qHTS assay to test for compound auto fluorescence at 460 nm (blue) in HepG2 cell free culture (AID 720685)
In short: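 Compound (23 nL) or DMSO pinned into cell-free MEM with 10% FBS; blue fluorescence read at 405/460 nm excitation/emission, expressed as auto-fluorescence equivalency to triamterene.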

[16] = qHTS assay to test for compound auto fluorescence at 535 nm (green) in HepG2 cell free culture (AID 720686)
[17] = qHTS assay to test for compound auto fluorescence at 460 nm (blue) in HepG2 cells (AID 720687)
In short: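 HepG2 cells in MEM with 10% FBS, attached overnight at 37 C, were exposed to compound or DMSO for 1 hr at 37 C, 5% CO2. Blue fluorescence was read at 405/460 nm, with triamterene as reference fluorophore.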

[18] = biological target: Glucocorticoid receptor (Homo sapiens) (UniProt P04150); experiment: qHTS assay to identify small molecule agonists of the glucocorticoid receptor (GR) signaling pathway (AID 720691; active = well fitted activation curve with a large enough effect in the signal ratio in the repeat runs, not every such curve was filed as active; the % refers to the signal ratio)
Glucocorticoid receptor (Homo sapiens), sequence (P04150 whole entry, looked up): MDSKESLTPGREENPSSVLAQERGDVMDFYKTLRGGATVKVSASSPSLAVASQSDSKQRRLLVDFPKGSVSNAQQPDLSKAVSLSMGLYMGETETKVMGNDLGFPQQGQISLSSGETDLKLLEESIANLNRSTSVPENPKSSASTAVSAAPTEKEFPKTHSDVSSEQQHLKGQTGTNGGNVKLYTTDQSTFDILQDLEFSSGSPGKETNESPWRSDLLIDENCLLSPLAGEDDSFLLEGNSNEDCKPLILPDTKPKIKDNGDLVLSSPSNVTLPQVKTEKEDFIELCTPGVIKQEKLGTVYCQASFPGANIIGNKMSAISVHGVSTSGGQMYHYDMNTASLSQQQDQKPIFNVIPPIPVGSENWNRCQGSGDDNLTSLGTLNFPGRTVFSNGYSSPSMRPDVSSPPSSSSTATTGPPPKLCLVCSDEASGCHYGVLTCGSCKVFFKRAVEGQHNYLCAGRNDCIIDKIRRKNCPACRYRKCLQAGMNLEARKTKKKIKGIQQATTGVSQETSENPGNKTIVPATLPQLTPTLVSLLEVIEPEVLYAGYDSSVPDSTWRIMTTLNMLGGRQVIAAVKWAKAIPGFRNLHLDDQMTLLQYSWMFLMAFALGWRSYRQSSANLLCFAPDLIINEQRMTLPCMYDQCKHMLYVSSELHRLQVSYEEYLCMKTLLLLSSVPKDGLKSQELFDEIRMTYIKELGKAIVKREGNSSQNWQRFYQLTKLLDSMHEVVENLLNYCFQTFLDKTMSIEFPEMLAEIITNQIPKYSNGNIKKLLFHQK
In short: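 Beta-lactamase reporter activity, read as fluorescence intensity, was measured in GR-bla HeLa cells exposed to compounds for 18 h at 37 C and then loaded with LiveBLAzer B/G FRET substrate for 2 h at room temperature.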

[19] = biological target: Glucocorticoid receptor (Homo sapiens) (UniProt P04150); experiment: qHTS assay to identify small molecule antagonists of the glucocorticoid receptor (GR) signaling pathway (AID 720692; active = well fitted inhibition curve with a large enough effect in the signal ratio in the repeat runs, not every such curve was filed as active; the % refers to the signal ratio; also: potency is read from the fitted curve at half-maximal effect)
In short: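 Fluorescence from cleaved LiveBLAzer B/G FRET substrate reports GRE-driven beta-lactamase in HeLa cells; compounds are tested against 5 nM dexamethasone (final) over 18 h at 37 C, substrate incubation 2 h at room temperature.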

[20] = qHTS assay for small molecule agonists of the p53 signaling pathway - cell viability (AID 651633; calls by dose curve;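 also: p53RE-bla HCT reporter cells with a stable beta-lactamase p53 reporter; series mostly up to about 83 µM; nearly all actives have a fitted effect of over 30% in size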)
In short: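 p53RE-bla cells were treated with compound for 16 hours at 37 C. Cytotoxicity was then measured as CellTiter-Glo luminescence after 30 min at room temperature.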
% is scaled to controls: 0 for no effect and ±100 for the full control effect.

CC(=O)OC(C)OC(C)=O
inactive: Potency [1] | Potency [2] | Potency [3] | Potency [4] | Potency [5] | outcome [6] | outcome [7] | outcome [8] | outcome [9] | outcome [10] | outcome [11] | outcome [12] | outcome [13] | outcome [14] | outcome [15] | outcome [16] | outcome [17] | Potency [18] | Potency [19]

O=C(O)c1ccccc1Nc1cc(Cl)ccc1C(=O)O
inactive: Potency [1] | Potency [2] | Potency [3] | Potency [4] | Potency [5] | outcome [6] | outcome [8] | outcome [9] | outcome [10] | outcome [11] | outcome [12] | outcome [13] | outcome [14] | outcome [15] | outcome [16] | outcome [17] | Potency [18] | Potency [19]

CC(C)=CCC[C@](C)(O)[C@@H]1CC=C(C)CC1
active: Potency [5] 30.6 µM
inactive: Potency [1] | Potency [20] | Potency [3] | Potency [4] | outcome [6] | outcome [7] | outcome [8] | outcome [9] | outcome [10] | outcome [11] | outcome [12] | outcome [13] | outcome [14] | outcome [15] | outcome [16] | outcome [17] | Potency [18]

Cc1c(-c2ccccc2)oc2c(C(=O)OCCN3CCCCC3)cccc2c1=O
inactive: Potency [1] | Potency [2] | Potency [20] | Potency [4] | Potency [5] | fluorescence, % of fluorescein control [7] 0.273% [at 18.6 µM] | fluorescence, % of triamterene [8] -0.209% [at 18.6 µM] | fluorescence, % of fluorescein [10] -0.0807% [at 18.6 µM] | fluorescence, % of fluorescent control [11] 0.0764% [at 18.6 µM] | activity change [12] -0.0846% [at 18.6 µM] | fluorescence, % of fluorescent control [13] -0.0474% [at 18.6 µM] | fluorescence, % of Rose Bengal [14] -0.137% [at 18.6 µM] | fluorescence, % of fluorescent control [15] -0.115% [at 18.6 µM] | fluorescence, % of fluorescein control [16] 0.0304% [at 18.6 µM] | fluorescence, % of fluorescent control [17] -0.0666% [at 18.6 µM] | Potency [18] | Potency [19]

CC(C)C1=CC2=CC[C@@H]3[C@](C)(CCC[C@@]3(C)C(=O)O)[C@H]2CC1
inactive: Potency [1] | Potency [2] | Potency [20] | Potency [4] | Potency [5] | outcome [7] | outcome [8] | outcome [9] | outcome [10] | outcome [11] | outcome [12] | outcome [13] | outcome [14] | outcome [15] | outcome [16] | outcome [17] | Potency [18]
inactive and 54.9 µM (active): Potency [19]

CCCCCCCCCC#N
inactive: Potency [1] | Potency [2] | Potency [4] | outcome [7] | outcome [8] | outcome [9] | outcome [10] | outcome [11] | outcome [12] | outcome [13] | outcome [14] | outcome [15] | outcome [16] | outcome [17] | Potency [18] | Potency [19]

O=C1N(c2ccccc2)c2ccccc2C1(Cc1ccncc1)Cc1ccncc1
inactive: Potency [1] | Potency [2] | Potency [20] | Potency [4] | Potency [5] | outcome [6] | outcome [7] | outcome [8] | outcome [10] | outcome [11] | outcome [12] | outcome [13] | outcome [14] | outcome [15] | outcome [16] | outcome [17] | Potency [18] | Potency [19]

CC(=O)N[C@@H](CC(C)C)C(=O)O
inactive: Potency [1] | Potency [2] | Potency [3] | Potency [4] | Potency [5] | outcome [7] | outcome [8] | outcome [9] | outcome [10] | outcome [11] | outcome [12] | outcome [13] | outcome [14] | outcome [16] | outcome [17]

CCCCNCCCC
inactive: Potency [1] | Potency [2] | Potency [4] | outcome [6] | outcome [8] | outcome [9] | outcome [10] | outcome [11] | outcome [12] | outcome [13] | outcome [14] | outcome [15] | outcome [16] | outcome [17] | Potency [18] | Potency [19]
